High-throughput results: PubChem, National Center for Advancing Translational Sciences (NCATS)
BAZ2B block – qHTS Assay for Inhibitors of BAZ2B; Bromodomain adjacent to zinc finger domain protein 2B (Homo sapiens), Q9UIF8; AlphaScreen BAZ2B-H3K14Ac peptide displacement; Potency, µM (series often up to 114 µM), inactives show top-dose activity change, negative = inhibition, actives largely listed as inhibitors; 4.4% of 360,000 active; further: on the % scale 0 is the no-effect control and ±100 the full control effect; nearly all actives have a fitted effect of over 60% in size
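Inhibition is scored as reduced AlphaScreen emission. The BAZ2B/b-H3(5-23)K14Ac complex (50 nM each) in PBS pH 7.4, 0.01% Tween-20 meets compound (up to 110 uM) for 30 min at RT before bead addition.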
HP1b chromo inh – HTS for Inhibitors of HP1-beta Chromodomain Interactions with Methylated Histone Tails. AlphaScreen HP1-beta / biotin-H3K9me3 peptide binding. 0.56% of 390,000 active. Potency, µM (top dose mostly 114 µM), for the others: top-dose activity change, negative = inhibition, hits mostly inhibitors; further: nearly all actives have a fitted effect of over 70% in size
Target sequence (P83916 whole entry, looked up): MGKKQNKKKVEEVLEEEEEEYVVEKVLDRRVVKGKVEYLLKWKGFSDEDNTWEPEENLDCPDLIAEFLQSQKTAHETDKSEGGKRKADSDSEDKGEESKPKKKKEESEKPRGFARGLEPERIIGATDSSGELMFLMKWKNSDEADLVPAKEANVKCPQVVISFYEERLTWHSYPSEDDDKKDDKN
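HP1-beta protein (50 nM final) preincubated 30 min at room temperature with biotinylated H3(1-18)K9me3 peptide (50 nM) in PBS pH 7.4, 0.01% Tween-20, then compound added for 30 min. AlphaScreen streptavidin donor/nickel chelate acceptor beads (10 ug/mL final), 30 min dark, luminescence read.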
G9a block – qHTS Assay for Inhibitors of Histone Lysine Methyltransferase G9a | Potency, µM (series often up to 102 µM), for the others: top-dose activity, negative = inhibition, hits mostly inhibitors | G9a H3K9 monomethylation, AlphaScreen, 2 h | 8.8% of 350,000 active; further: on the % scale 0 is the no-effect control and ±100 the full control effect; nearly all actives have a fitted effect of over 75% in size
Target sequence (Q96KQ7 913-1193 limits assumed): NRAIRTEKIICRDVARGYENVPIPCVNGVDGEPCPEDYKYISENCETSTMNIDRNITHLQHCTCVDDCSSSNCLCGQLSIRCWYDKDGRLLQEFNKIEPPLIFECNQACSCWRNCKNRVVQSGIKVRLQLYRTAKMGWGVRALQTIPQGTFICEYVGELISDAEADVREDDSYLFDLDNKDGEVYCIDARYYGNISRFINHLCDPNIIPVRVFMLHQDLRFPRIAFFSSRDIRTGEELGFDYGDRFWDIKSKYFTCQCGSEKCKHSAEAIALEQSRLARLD
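Readings reflect AlphaScreen signal from monomethyl-H3K9 antibody detection. HMT at 20 nM; substrate b-H3K9 500 nM; cofactor SAM 20 uM; 2 h RT reaction; compounds tested as titrations in qHTS with 15 min preincubation.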
L3MBTL1 inh – qHTS Assay for the Inhibitors of L3MBTL1; Potency, µM (top dose mostly 57.1 µM), without a hit: at the top dose activity, negative = inhibition, usual class: inhibitors; 0.66% of 230,000 active; AlphaScreen L3MBTL1–H3K9me1 peptide binding; Lethal(3)malignant brain tumor-like protein 1 (Homo sapiens), Q9Y468; further: on the % scale 0 is the no-effect control and ±100 the full control effect; nearly all actives have a fitted effect of over 60% in size
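AlphaScreen assay: L3MBTL1 (50 nM final) was preincubated 30 min at room temperature with biotinylated H3(1-15)K9me1 peptide (75 nM final), then 30 min with library compounds; streptavidin donor and nickel chelate acceptor beads (10 ug/mL final) added, 30 min dark.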
JMJD2A Tudor – qHTS Assay for Inhibitors of JMJD2A-Tudor Domain; Lysine-specific demethylase 4A (Homo sapiens), O75164; AlphaScreen JMJD2A-Tudor / H3K4me3 peptide binding; Potency, µM (doses to about 114 µM), for the others: at the top dose activity change, negative = inhibition, actives largely listed as inhibitors; 4.4% of 390,000 active; further: on the % scale 0 is the no-effect control and ±100 the full control effect; nearly all actives have a fitted effect of over 50% in size
Sfp PPTase inh – qHTS Assay for Inhibitors of Bacillus subtilis Sfp phosphopantetheinyl transferase (PPTase); 3.5% of 310,000 active; Potency, µM, for inactives: largest response in the series, negative = inhibition, usual class: inhibitors; 4'-phosphopantetheinyl transferase ffp (Bacillus subtilis), Q9F4F7; Biochemical Sfp PPTase activity, qHTS;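 further: the enzyme is Sfp with the accession as filed and its product quenches rhodamine fluorescence; 0% = enzyme reaction without inhibitor and -100% = no enzyme wells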
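After 15 min at room temperature with compound, 15 nM Sfp received 5 uM rhodamine-CoA plus 12.5 uM BHQ-2-ybbR (50 mM Hepes pH 7.6, 10 mM MgCl2). Rate came from the fluorescence difference over 30 min, ex 525/em 598 nm.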
* = called active by the depositor; u = inconclusive; x = no result shown; [ ] = dose if it differs, or a comment. Compounds with a hit are over-represented: about 12% of the library has one in this group of screens. The call rests on the fitted dose curve; in most records, active means well fitted curve in the direction sought with a large enough effect; inconclusive means small, poorly fitted or top-dose-only effect, or another doubt; inactive means no such curve, though single readings can be large; an effect the other way counts as inactive or inconclusive. Potency means the concentration at half of the fitted maximal effect.

SMILES | BAZ2B block | HP1b chromo inh | G9a block | L3MBTL1 inh | JMJD2A Tudor | Sfp PPTase inh
COc1ccc(C(=S)NCS(=O)(=O)c2ccc(C)cc2)cc1 | u | -29% | 8.9µM* | -2% | -27% | u
Cc1ccc(-c2nnc3c4ccccc4c(-c4ccccc4)nn23)cc1 | -8% | 29% | -6%[59 µM] | x | -6% | x
CC(C)c1nc(CNC(=O)CC2C(=O)NCCN2Cc2ccc(F)cc2Cl)cs1 (configuration not stated) | -13% | 36% | x | x | -29% | -2%
CC(Oc1ccc(Cl)cc1Cl)C(=O)NCCN1CCOCC1 (configuration not stated) | 11% | 22% | -5% | 8% | 6% | -9%
Cc1oc2c(c1C(=O)O)C(=O)c1ccccc1C2=O | 0% | 47% | 10µM* | u | -7% | u
c1ccc(-c2ccc(C3=Nn4c(Cn5nnc6ccccc65)nnc4SC3)cc2)cc1 | 6%[57.1 µM] | 16µM* | 8.9µM* | -14% | u | 28µM*
O=C(CCCNC(=O)c1ccc(Cl)cc1)Nc1ncccc1O | u | 21% | 16% | x | -18% | 14%
CCN1CCN(C(c2ccccc2Cl)c2c(O)cc(C)n(Cc3ccco3)c2=O)CC1 (configuration not stated) | -19% | 22%[57 µM] | u | x | u | x
COc1ccc(Cl)cc1NC(=O)c1c(NCc2sccc2C)sc2c1CCCC2 | 45µM* | u | 2.8µM* | x | 50µM* | x
COc1cc(/C=C2\C(=O)NN(c3ccccc3)C2=O)cc([N+](=O)[O-])c1O | 56µM* | u | 16µM* | x | 89µM* | u
Cc1ccc(C(C)(c2ccc(N)cc2)c2ccc(N)cc2)cc1 | x | u | x | x | 50µM* | x
CCOC(=O)c1c(NC(=O)c2cccc([N+](=O)[O-])c2C(=O)O)sc2c1CCCC2 | 4% | 57% | 21% | x | -26% | 10%
O=C(Nc1nnc(-c2ccc(Cl)s2)o1)C1CC1 | x | 30% | -49% | x | -27% | 5%
O=C1NC(Cc2ccccc2)C(=O)N1Cc1cc([N+](=O)[O-])cc2c1OCOC2 (configuration not stated) | 79µM* | 27% | 3% | -6% | -7% | 11%
COCC(C)NCc1cccc(OC)c1OC (configuration not stated) | u | u | 18µM* | -2% | 1.8µM* | -14%
Cc1ccccc1-c1cc2nccc(-c3cc(Cl)ccc3O)n2n1 | -4% | 32% | u | x | -6% | x
Nc1nc(=S)n(-c2ccccc2)[nH]1 | u | u | 10µM* | x | 3.5µM* | 28µM*
Cc1ccc2c(c1)C(=O)C(=O)N2Cc1ccc(C(F)(F)F)cc1 | x | 1% | x | -17% | -31% | x
CCc1ccc(-n2c(C)nnc2SCc2nc(-c3ccc(OC)cc3)no2)cc1 | -14% | 30% | -2%[59 µM] | x | -27% | x
Nc1ccc2nc(SCC(=O)N3CCN(c4ccccc4)CC3)sc2c1 | u | 4% | 50µM* | x | -31% | 6%
Cc1nc(N2CCOCC2)c2nc(-c3ccccc3)n(CCN3CCCC3)c2n1 | x | x | x | x | x | -2%
CSc1nc(-c2ccco2)cc(-c2ccccc2)c1C#N | 24% | 161% | 50µM* | 2% | -10%[11.4 µM] | -16%
COc1ccc(Cn2c(C(=O)O)c(CNCC(C)c3ccccc3)c3ccc(OC)cc32)cc1 (configuration not stated) | u | -9% | -8%[59 µM] | x | u | x
Cc1ccc2c(c1)c(C1=NC(=S)NC1=O)c(O)n2C | -3% | 8% | 40µM* | x | -16% | 40µM*
Cc1ccc(CNC(=O)CCCN2C(=O)CCn3nc(-c4cn(C)c5ccccc45)cc32)cc1 | -4% | 19%[57 µM] | 4%[59 µM] | x | -17% | x
SMILES | BAZ2B block | HP1b chromo inh | G9a block | L3MBTL1 inh | JMJD2A Tudor | Sfp PPTase inh
C#CCOCCOCCOCCNc1nc(N2CCOCC2)nc(N2CCN(C(=O)CCCCCCCCCCNC(=O)[C@H]([C@@H](C)CC)n3cc(CCCCN=C(N)N)nn3)CC2)n1 | u | 20% | -3%[2.33 µM] | -2% | -34% | x
Cc1ccc(N(Cc2cc3ccc(C)cc3[nH]c2=O)C(=O)c2ccco2)cc1 | -22% | -2% | u | x | -36% | 22µM*
CCc1nn(CC(=O)NCCc2ccc(Cl)cc2)c(=O)c2cc3c(OC)cccc3n12 | -10% | 9% | -6%[59 µM] | x | -17% | x
Cc1cc(C([O-])=C(C(=S)Nc2ccccc2)[n+]2ccccc2)c(C)n1-c1ccccc1 | x | u | x | x | 32µM* | x
COc1cccc(CNC(=O)NCc2noc3ccc(C)cc23)c1 | -12% | 31% | -32%[59 µM] | x | -11% | x
COc1ccc(C(=O)Oc2c(OC)cc(C(=S)N3CCOCC3)cc2OC)cc1 | -30% | 15% | 45µM* | -4% | -18% | -4%
O=C(Cn1ncc2c(=O)oc3ccccc3c21)NCc1ccc(Cl)cc1 | -3% | 21% | -38%[59 µM] | x | -15% | x
O=C(NCc1cccnc1)c1cc2ccccc2oc1=O | -2% | -9% | 50µM* | x | -9% | -10%
CCN(CC)CC(O)Cn1c2ccccc2c2ccccc21 (configuration not stated) | 0% | 15% | 13%[12.7 µM] | x | -3% | 12%
CC(=O)Nc1cccc(NC(=S)Nc2cccc(Cl)c2Cl)c1 | -13% | -7% | x | 1% | -18% | 32µM*
CC(C)(C)C(=O)Nc1nnc(Cc2ccccc2)s1 | 5% | 15% | 20%[59 µM] | 6% | -4% | 13%
O=C(c1ccccc1)N1CCCC(C(=O)N2CCN(c3ccccc3)CC2)C1 (configuration not stated) | -3% | -3% | u | 4% | 50µM* | 21%
N#Cc1ccc(CSc2nnc3[nH]c(=O)cc(N)n23)cc1 | -22% | 16% | 22µM* | -7% | 2% | -8%
CN(C)c1ccc(CNC(=O)CN2C(=O)CCn3nc(-c4cn(C)c5ccccc45)cc32)cc1 | 45µM* | -9%[57 µM] | u | x | 50µM* | x
